Assay results from PubChem BioAssay (NCATS).
Several values for one entry are separate records, joined by “and”; a condition that tells them apart may be missing. Equal values may be shown once. Records with an inconclusive call do not appear. Activity calls are given as the source filed them. Unless noted, calls come from the whole dose curve; as a rule, active = well fitted curve in the direction sought with a large enough effect; inconclusive = small, poorly fitted or top-dose-only effect, or another doubt; inactive = no such curve, though single readings can be large; an effect the other way counts as inactive or inconclusive.

Tests used:
[1] = biological target: ATP-dependent 6-phosphofructokinase (Trypanosoma brucei brucei) (UniProt O15648); assay: qHTS Assay to Find Inhibitors of T. brucei phosphofructokinase: hit validation (AID 492961);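 note: luminescence reports ADP formed as PFK phosphorylates fructose-6-phosphate with ATP; % is set by controls: 0 for no effect and ±100 for the full control effect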; conditions: T. brucei PFK, ADP-Glo luminescence; series mostly up to 51.4 µM
Outline: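 PFK 1.25 nM, F6P 0.5 mM, ATP 0.1 mM, MgCl2 5 mM, 0.1 M TEA pH 8.0, Tween20 0.01%, BSA 0.1%; 45 min RT. ADP-Glo two-step detection, luminescence. qHTS titration; curve fitting with curve-class categorization.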

[2] = biological target: Luciferin 4-monooxygenase (Photinus pyralis) (UniProt P08659); assay: Biochemical firefly luciferase enzyme assay for NPC (AID 624030);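 note: purified P. pyralis luciferase at 10 nM with luciferin and ATP substrate; 0% = DMSO and -100% = full luciferase inhibition by PTC124 control; nearly all actives have a fitted effect of over 70% in size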; conditions: purified P. pyralis luciferase, luminescence, 5 min; series mostly up to 58.6 µM
Outline: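 Counter-screen for direct inhibition of the luciferase enzyme by approved-drug library compounds, run at 10 nM enzyme in 50 mM Tris acetate (final). Luminescence was read within 5 min of enzyme-buffer addition and normalized to PTC124 versus DMSO (0%).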

3D7 = assay: qHTS profiling for inhibitors of Plasmodium falciparum proliferation (AID 504749); note: nearly all actives have a fitted effect of over 60% in size; note: potency is the fitted concentration of half-maximal effect; conditions: P. falciparum in erythrocytes, SYBR Green DNA, 72 h; series mostly up to 28.7 µM
Outline: (§1)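 Fluorescence of SYBR Green-bound parasite DNA, read at 485/535 nm, served as the growth measure. Infected erythrocytes were cultured with compound 72 h; artemisinin (0.29 uM) and DMSO wells defined the normalization range.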

AS120 = assay: as above; conditions: P. falciparum in erythrocytes, SYBR Green DNA, 72 h; series mostly up to 28.7 µM
Outline: as §1

ATS189 = assay: as above; conditions: P. falciparum in erythrocytes, SYBR Green DNA, 72 h; series mostly up to 28.7 µM
Outline: as §1

ATS95 = assay: as above; conditions: P. falciparum in erythrocytes, SYBR Green DNA, 72 h; series mostly up to 28.7 µM
Outline: as §1

CP247 = assay: as above; conditions: P. falciparum in erythrocytes, SYBR Green DNA, 72 h; series mostly up to 28.7 µM
Outline: as §1

CP262 = assay: as above; conditions: P. falciparum in erythrocytes, SYBR Green DNA, 72 h; series mostly up to 28.7 µM
Outline: as §1

ECU = assay: as above; conditions: P. falciparum in erythrocytes, SYBR Green DNA, 72 h; series mostly up to 28.7 µM
Outline: as §1

P94_40 = assay: as above; conditions: P. falciparum in erythrocytes, SYBR Green DNA, 72 h; series mostly up to 28.7 µM
Outline: as §1

TAB109 = assay: as above; conditions: P. falciparum in erythrocytes, SYBR Green DNA, 72 h; series mostly up to 12.8 µM
Outline: as §1

[3] = biological target: DNA dC->dU-editing enzyme APOBEC-3G (Homo sapiens) (UniProt Q9HC16); assay: qHTS for inhibitors of Vif-A3G interactions: Validation (AID 588379); conditions: Vif-A3G protein interaction assay; series mostly up to 46.1 µM; note: 0% is about no effect
Outline: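 Yellow fluorescence (Ex 488, Em 500-530) of Vif-coexpressing HeLa A3G-eYFP cells, scanned by Acumen cytometer, reports blocked A3G degradation. Cells plated at 700/well overnight at 37 deg C before compound addition, then a further overnight compound incubation at 37 deg C.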

[4] = biological target: Estrogen receptor (Homo sapiens) (UniProt P03372); assay: qHTS assay for small molecule agonists of estrogen receptor alpha signaling (AID 588514; calls by dose curve;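 note: 0% = vehicle only and 100% = reference agonist; nearly all actives have a fitted effect of over 70% in size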); conditions: ER-alpha-UAS-bla HEK293, beta-lactamase ratio, 18 h; series mostly up to 76.8 µM
Outline: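 Fluorescence from CCF4 cleavage reports ER-alpha-driven beta-lactamase expression in HEK 293 cells treated 18 hrs at 37 C. Data normalized to 17-beta-estradiol (20 nM) and DMSO, fitted to Hill equation.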

[5] = biological target: Glucocorticoid receptor (Homo sapiens) (UniProt P04150); assay: qHTS assay for small molecule antagonists of glucocorticoid receptor signaling (AID 588533; active = well fitted inhibition curve with a large enough effect in the signal ratio, with a control signal flat, not every such curve was filed as active; the % refers to the signal ratio;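 note: cells stimulated with 2 nM dexamethasone as agonist; % is set by controls: 0 for no effect and ±100 for the full control effect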); conditions: HeLa MMTV-bla, GRE beta-lactamase ratio, antagonist mode, 18 h; series mostly up to 76.8 µM
Outline: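 Antagonist-mode qHTS: compound titrations added to GRE-bla HeLa cells, then dexamethasone 2 nM final; 18 h, 37 C. CCF4 FRET fluorescence normalized to dexamethasone and DMSO; IC50 from Hill fit.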

[6] = biological target: Vitamin D3 receptor (Homo sapiens) (UniProt P11473); assay: qHTS assay for small molecule agonists of vitamin D receptor signaling (AID 588543; calls by dose curve;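 note: 0% = DMSO basal and 100% = reference agonist control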); conditions: HEK293T VDR-UAS-bla, beta-lactamase ratio, 16 h; series mostly up to 76.8 µM
Outline: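 VDR-UAS-bla HEK293T cells, 2000/well, 2% charcoal-stripped FBS; compound titration 16 h at 37 C; CCF4 beta-lactamase ratio read. Normalized to 50 nM 1-alpha,25-dihydroxyvitamin D3 (100%) and DMSO; Hill fit gives EC50, efficacy.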

[7] = qHTS assay for small molecule agonists of retinoid X receptor alpha signaling (AID 588544); conditions: HEK293T RXRa-UAS-bla, beta-lactamase reporter, 18 h; 530 nm emission
[8] = biological target: Thyroid hormone receptor beta (Homo sapiens) (UniProt P10828); assay: qHTS assay for small molecule antagonists of thyroid hormone receptor beta signaling (AID 588547; active = well fitted inhibition curve with a large enough effect in the signal ratio, with a control signal flat, not every such curve was filed as active; the % refers to the signal ratio;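 note: cells stimulated with 0.4 nM T3 agonist during compound exposure; % is set by controls: 0 for no effect and ±100 for the full control effect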); conditions: TR-UAS-bla HEK293, beta-lactamase ratio, antagonist mode, 18 h
Outline: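 TR-UAS-bla GripTite HEK293 cells in 2% charcoal/dextran FBS medium were preincubated 4 h at 37 C, given compound (0.59 nM to 92 uM) plus 0.4 nM T3 (final) for 18 h, then CCF4 for 2 h at RT; Hill fit gave IC50.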

[9] = qHTS assay for small molecule activators of the p53 signaling pathway (AID 651743; active = well fitted activation curve with a large enough effect in the signal ratio, not every such curve was filed as active; the % refers to the signal ratio; note: % of control where 0% means no effect); conditions: HCT-116 p53RE-bla, beta-lactamase FRET ratio, 16 h; activation: stronger effect = higher value
Outline: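 Here HCT-116 cells with an integrated p53-responsive beta-lactamase gene were incubated with compounds (16 hours, 37 C) after a 5-hour plating period; beta-lactamase activity was detected as fluorescence intensity via B/G FRET substrate.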

[10] = qHTS assay for small molecule activators of the nuclear factor-kappa B (NF-kB) signaling pathway (AID 651749; active = well fitted activation curve with a large enough effect in the signal ratio; the % refers to the signal ratio; note: % of control where 0% means no effect); conditions: NF-kB-bla ME-180 cells, beta-lactamase FRET ratio, 16 h; activation: stronger effect = higher value
Outline: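 Beta-lactamase reporter expression, controlled by NF-kB response elements in ME-180 cells, was quantified fluorometrically via FRET disruption; cells at 2,000/well had been incubated with 23 nL test compound for 16 hr.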

[11] = biological target: Glucocorticoid receptor (Homo sapiens) (UniProt P04150); assay: qHTS assay for small molecule agonists of glucocorticoid receptor signaling (AID 588532; active = well fitted curve in the direction sought with a large enough effect in the signal ratio, with a control signal flat; the % refers to the signal ratio;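 note: 100% = dexamethasone at 0.1 µM and 0% = DMSO only wells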); conditions: HeLa MMTV-bla, beta-lactamase ratio, agonist, 18 h; stronger effect = higher value; percent of dexamethasone control, DMSO zero
Outline: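 MMTV-bla HeLa, beta-lactamase reporter; medium with 1% charcoal/dextran-stripped FBS; cpds up to 92 uM, 18 h, 37 C; CCF4 readout 460/530 nm; Hill fit → EC50, efficacy vs 0.1 uM dexamethasone = 100%.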

Chain of DNA dC->dU-editing enzyme APOBEC-3G (Homo sapiens) (Q9HC16 whole entry, looked up): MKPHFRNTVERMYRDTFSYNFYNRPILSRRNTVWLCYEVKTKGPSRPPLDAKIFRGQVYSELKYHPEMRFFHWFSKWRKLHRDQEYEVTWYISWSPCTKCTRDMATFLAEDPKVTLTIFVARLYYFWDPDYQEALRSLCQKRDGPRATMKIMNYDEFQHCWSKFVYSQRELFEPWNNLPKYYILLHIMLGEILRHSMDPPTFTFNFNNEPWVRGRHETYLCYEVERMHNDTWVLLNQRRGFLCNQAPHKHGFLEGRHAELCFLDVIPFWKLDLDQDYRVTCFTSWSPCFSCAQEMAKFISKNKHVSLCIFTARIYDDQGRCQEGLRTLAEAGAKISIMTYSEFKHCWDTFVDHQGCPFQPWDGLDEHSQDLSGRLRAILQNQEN
Chain of Vitamin D3 receptor (Homo sapiens) (P11473 whole entry, looked up): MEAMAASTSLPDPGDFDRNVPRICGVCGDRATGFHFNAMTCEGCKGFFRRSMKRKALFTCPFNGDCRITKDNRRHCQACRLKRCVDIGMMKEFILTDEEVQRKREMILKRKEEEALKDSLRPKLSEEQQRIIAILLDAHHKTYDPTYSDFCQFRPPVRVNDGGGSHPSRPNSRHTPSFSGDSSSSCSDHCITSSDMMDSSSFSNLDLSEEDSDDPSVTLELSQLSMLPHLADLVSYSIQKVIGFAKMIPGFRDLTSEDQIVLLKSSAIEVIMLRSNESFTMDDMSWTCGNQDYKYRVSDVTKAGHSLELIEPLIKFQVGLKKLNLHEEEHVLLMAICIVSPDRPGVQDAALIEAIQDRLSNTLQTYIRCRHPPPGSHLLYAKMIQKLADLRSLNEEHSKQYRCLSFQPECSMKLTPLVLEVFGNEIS
Chain of Glucocorticoid receptor (Homo sapiens) (P04150 whole entry, looked up): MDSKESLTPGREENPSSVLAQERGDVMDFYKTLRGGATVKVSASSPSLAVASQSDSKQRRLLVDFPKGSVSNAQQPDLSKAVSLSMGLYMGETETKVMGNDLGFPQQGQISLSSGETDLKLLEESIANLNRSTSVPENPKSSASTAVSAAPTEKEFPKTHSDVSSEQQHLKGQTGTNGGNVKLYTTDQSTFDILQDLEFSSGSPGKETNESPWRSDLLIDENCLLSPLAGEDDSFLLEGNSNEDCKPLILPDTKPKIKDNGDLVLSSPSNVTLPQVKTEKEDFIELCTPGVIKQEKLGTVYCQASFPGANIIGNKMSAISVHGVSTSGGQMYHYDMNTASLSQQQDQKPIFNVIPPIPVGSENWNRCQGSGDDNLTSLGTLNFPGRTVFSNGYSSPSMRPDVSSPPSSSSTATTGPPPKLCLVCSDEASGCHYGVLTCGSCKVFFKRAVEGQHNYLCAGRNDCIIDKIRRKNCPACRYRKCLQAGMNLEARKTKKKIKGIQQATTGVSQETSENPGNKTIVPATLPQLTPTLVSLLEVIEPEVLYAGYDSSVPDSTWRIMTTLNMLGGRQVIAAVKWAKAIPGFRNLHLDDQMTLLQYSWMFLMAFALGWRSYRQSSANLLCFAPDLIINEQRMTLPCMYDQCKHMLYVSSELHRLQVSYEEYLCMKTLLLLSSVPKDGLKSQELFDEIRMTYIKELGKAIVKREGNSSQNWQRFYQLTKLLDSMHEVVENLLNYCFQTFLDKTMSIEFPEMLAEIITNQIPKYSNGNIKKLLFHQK
Chain of Thyroid hormone receptor beta (Homo sapiens) (P10828 whole entry, looked up): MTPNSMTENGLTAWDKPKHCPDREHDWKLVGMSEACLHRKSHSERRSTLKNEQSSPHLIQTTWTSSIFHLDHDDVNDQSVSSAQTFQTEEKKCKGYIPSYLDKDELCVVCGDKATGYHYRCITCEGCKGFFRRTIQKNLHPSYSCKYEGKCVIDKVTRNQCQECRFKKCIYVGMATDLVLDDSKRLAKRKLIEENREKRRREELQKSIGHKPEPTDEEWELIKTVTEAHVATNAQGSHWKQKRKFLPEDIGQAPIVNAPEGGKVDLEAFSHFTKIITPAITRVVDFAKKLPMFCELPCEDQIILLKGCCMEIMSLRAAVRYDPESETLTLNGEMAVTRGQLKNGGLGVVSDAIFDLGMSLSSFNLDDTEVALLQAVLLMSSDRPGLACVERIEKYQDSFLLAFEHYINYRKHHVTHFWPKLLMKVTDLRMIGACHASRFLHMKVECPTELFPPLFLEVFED
Chain of ATP-dependent 6-phosphofructokinase (Trypanosoma brucei brucei) (O15648 whole entry, looked up): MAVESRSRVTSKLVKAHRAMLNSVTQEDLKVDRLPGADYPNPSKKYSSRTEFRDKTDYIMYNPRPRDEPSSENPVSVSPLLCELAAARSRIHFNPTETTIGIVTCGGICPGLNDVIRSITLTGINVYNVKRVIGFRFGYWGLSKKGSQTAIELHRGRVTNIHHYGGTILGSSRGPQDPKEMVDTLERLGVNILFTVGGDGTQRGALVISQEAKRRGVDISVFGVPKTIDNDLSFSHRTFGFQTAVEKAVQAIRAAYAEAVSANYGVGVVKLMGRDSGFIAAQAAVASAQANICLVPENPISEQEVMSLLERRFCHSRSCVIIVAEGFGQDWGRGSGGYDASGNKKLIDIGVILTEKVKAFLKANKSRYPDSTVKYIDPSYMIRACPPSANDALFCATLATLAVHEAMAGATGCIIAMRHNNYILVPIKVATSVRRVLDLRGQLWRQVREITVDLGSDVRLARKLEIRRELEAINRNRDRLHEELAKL
Chain of Luciferin 4-monooxygenase (Photinus pyralis) (P08659 whole entry, looked up): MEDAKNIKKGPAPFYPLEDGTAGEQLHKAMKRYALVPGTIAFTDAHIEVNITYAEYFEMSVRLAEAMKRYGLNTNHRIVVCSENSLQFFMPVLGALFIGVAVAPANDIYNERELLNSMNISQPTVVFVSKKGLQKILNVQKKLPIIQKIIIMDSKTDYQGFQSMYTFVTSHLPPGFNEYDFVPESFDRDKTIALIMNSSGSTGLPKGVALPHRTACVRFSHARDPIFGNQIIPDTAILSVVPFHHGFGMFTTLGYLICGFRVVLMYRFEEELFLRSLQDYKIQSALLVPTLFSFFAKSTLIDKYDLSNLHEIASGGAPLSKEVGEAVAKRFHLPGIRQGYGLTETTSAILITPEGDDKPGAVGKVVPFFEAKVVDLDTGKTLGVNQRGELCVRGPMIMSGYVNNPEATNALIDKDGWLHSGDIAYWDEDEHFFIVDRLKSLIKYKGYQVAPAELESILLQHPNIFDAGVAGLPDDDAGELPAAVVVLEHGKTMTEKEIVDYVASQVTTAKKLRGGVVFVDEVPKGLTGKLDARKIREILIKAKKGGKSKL
Chain of Estrogen receptor (Homo sapiens) (P03372 whole entry, looked up): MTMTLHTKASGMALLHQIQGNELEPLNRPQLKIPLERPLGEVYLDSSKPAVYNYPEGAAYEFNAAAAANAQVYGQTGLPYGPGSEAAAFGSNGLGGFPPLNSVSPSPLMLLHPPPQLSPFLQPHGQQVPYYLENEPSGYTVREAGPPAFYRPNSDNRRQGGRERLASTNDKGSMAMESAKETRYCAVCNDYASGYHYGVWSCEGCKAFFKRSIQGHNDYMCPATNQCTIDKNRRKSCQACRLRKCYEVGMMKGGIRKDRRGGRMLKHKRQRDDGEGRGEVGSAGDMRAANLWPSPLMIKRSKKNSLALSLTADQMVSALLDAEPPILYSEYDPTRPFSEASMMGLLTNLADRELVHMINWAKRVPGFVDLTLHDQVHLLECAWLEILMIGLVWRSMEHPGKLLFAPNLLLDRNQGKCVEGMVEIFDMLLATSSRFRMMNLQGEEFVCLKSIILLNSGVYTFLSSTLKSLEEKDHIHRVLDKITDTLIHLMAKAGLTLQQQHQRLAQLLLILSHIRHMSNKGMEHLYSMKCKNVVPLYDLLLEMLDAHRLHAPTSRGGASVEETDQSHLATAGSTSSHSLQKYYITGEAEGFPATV

C=CC1CN2CCC1CC2C(OC(=O)OCC)c1ccnc2ccc(OC)cc12 (configuration not stated)
active: Potency (3D7) 2.51 µM | Potency (AS120) 7.94 µM | Potency (ATS189) 5.62 µM | Potency (ATS95) 3.98 µM | Potency (CP247) 7.94 µM | Potency (CP262) 6.01 µM | Potency (ECU) 3.98 µM | Potency (P94_40) 3.55 µM | Potency (TAB109) 4.47 µM
inactive: Potency [1] | Potency [2]

C=C[C@H]1CN2CC[C@H]1C[C@H]2c1[nH]c2ccccc2c1CCO
inactive: outcome [3]

CC(C)(C)[C@]1(O)C[C@@H]2OC(=O)C[C@@]23C(=O)O[C@@H]2OC(=O)[C@H](O)[C@]213
inactive: outcome [3]

COc1nc(NC(C)C)nc(NC(C)C)n1
inactive: Potency [4] | Potency [5] | outcome [6] | activity change % (negative = inhibition) [8] 0.677% | activation [9] -5.88% | activation [10] -2.09%
21.4%: max response [7]

COc1cc2c(cc1OC)[C@@]13CCN4CC5=CCOC6CC(=O)N2C1[C@H]6[C@@H]5C[C@@H]43 (some centres not stated)
inactive: Potency [1] | Potency [2] | Potency (3D7) | Potency (AS120) | Potency (ATS189) | Potency (ATS95) | Potency (CP247) | Potency (CP262) | Potency (ECU) | Potency (P94_40) | Potency (TAB109)

CNC(C)[C@@H](O)c1ccccc1 (some centres not stated)
inactive: Potency [1] | Potency [2] | Potency (3D7) | Potency (AS120) | Potency (ATS189) | Potency (ATS95) | Potency (CP247) | Potency (CP262) | Potency (ECU) | Potency (P94_40) | Potency (TAB109)

CNc1ccc(C(=O)CC(O)CCC(C)C2OC(=O)CC(O)CC(=O)CC(O)CC(O)CC(O)CC(O)CC3(O)CC(O)C(C(=O)OC)C(CC(O[C@@H]4OC(C)C(O)C(N)C4O)/C=C/C=C/C=C/C=C/C=C/C=C/C=C/C2C)O3)cc1 (some centres not stated)
inactive: Potency [1] | Potency [2] | Potency (3D7) | Potency (AS120) | Potency (ATS189) | Potency (ATS95) | Potency (CP247) | Potency (CP262) | Potency (ECU) | Potency (P94_40) | Potency (TAB109)

CC1CC[C@@]2(NC1)O[C@@H]1C[C@H]3C4CC=C5C[C@@H](O)CC[C@]5(C)C4CC[C@]3(C)[C@H]1[C@@H]2C (some centres not stated)
inactive: outcome [3]

O=C(O)COc1cc(Cl)c(Cl)cc1Cl
28.5%: max response [7]
inactive: activation [11] -6.14% | Potency [5] | outcome [6] | activity change % (negative = inhibition) [8] 7.44%

CCc1cccc(C)c1N(C(=O)CCl)C(C)COC (configuration not stated)
inactive: outcome [6] | activation [9] -2.17% | activation [10] -1.58%

CNC(=O)Oc1cccc2c1OC(C)(C)O2
-5.16%: max response [7]
inactive: Potency [4] | activation [11] -2.85% | Potency [5] | outcome [6] | activation [9] 0.009% | activation [10] -0.841%

CCC(C)C1O[C@]2(C=CC1C)CC1CC(C/C=C(\C)[C@H](OC3CC(OC)C(O[C@H]4CC(OC)[C@@H](O)C(C)O4)C(C)O3)[C@@H](C)/C=C/C=C3\COC4C(O)C(C)=C[C@H](C(=O)O1)[C@@]34O)O2 (some centres not stated)
active: Potency (3D7) 11.2 µM | Potency (AS120) 10 µM | Potency (ATS189) 11.2 µM | Potency (ATS95) 10 µM | Potency (CP247) 8.91 µM | Potency (ECU) 8.91 µM | Potency (P94_40) 10 µM | Potency (TAB109) 8.91 µM
inactive: Potency [1] | Potency [2] | Potency (CP262)

C[C@]1(C(=O)O)CCC[C@]2(C)c3cc(O)ccc3CC[C@@H]12
inactive: outcome [3]

CC(C)N1C(=O)c2ccccc2NS1(=O)=O
-6.21%: max response [7]
inactive: Potency [4] | activation [11] 4.24% | Potency [5] | activity change % (negative = inhibition) [8] -1.01% | activation [9] 2.08% | activation [10] -0.185%

CC(C)CC(CN)CC(=O)O (configuration not stated)
inactive: Potency [1] | Potency [2]

O=C1CCCC2[C@@H]3CCCN4CCC[C@@H](CN12)C34 (some centres not stated)
inactive: outcome [3]

CNC(=O)Oc1ccccc1OC(C)C
inactive: Potency [4] | activation [11] -7.67% | Potency [5] | outcome [6] | activity change % (negative = inhibition) [8] 16.1% | activation [10] -2.6%
-0.248%: max response [7]

N#Cc1c(Cl)cccc1Cl
-4.43%: max response [7]
inactive: Potency [4] | activation [11] 0.597% | Potency [5] | activity change % (negative = inhibition) [8] -4.17% | activation [9] -3.69% | activation [10] -0.285%

COP(N)(=O)SC (configuration not stated)
inactive: Potency [4] | activation [11] -1.71% and 14.7% | Potency [5] | activity change % (negative = inhibition) [8] 12.1% and -8.42% | activation [9] 0.404% and 2.15% | activation [10] 0.304% and 1.6%
-14.8% and -10.1%: max response [7]

CC(C)(O)[C@@H]1C2OC(=O)[C@@H]1[C@]1(O)C[C@H]3O[C@]34C(=O)O[C@H]2[C@]14C
inactive: outcome [3]

C=C[C@H]1CN2CCC1C[C@@H]2C(O)c1ccnc2ccccc12 (some centres not stated)
inactive: outcome [3]

CC([C@H](O)c1ccccc1)N(C)C (some centres not stated)
inactive: Potency [1] | Potency [2] | Potency (3D7) | Potency (AS120) | Potency (ATS189) | Potency (ATS95) | Potency (CP247) | Potency (CP262) | Potency (ECU) | Potency (P94_40) | Potency (TAB109)

CCS(=O)CCSP(=O)(OC)OC (configuration not stated)
-13.5%: max response [7]
inactive: Potency [4] | activation [11] 2.31% | Potency [5] | outcome [6] | activity change % (negative = inhibition) [8] -3.19% | activation [9] -0.772% | activation [10] -0.59%

CCCCSP(=O)(SCCCC)SCCCC
inactive: activation [11] -15% | Potency [5] | outcome [6] | activity change % (negative = inhibition) [8] -17.4% | activation [9] -2.51%

O=C1CC2OCC=C3CN4CC[C@]56c7ccccc7N1[C@H]5[C@H]2C3C[C@H]46 (some centres not stated)
inactive: outcome [3]

O=C1C=C2C=CC3C[C@@]2(O1)C1CCCCN31 (some centres not stated)
active: Potency (3D7) 12.6 µM | Potency (AS120) 10 µM | Potency (ATS189) 11.2 µM | Potency (ATS95) 10 µM | Potency (CP247) 11.2 µM | Potency (CP262) 13.5 µM | Potency (ECU) 11.2 µM | Potency (P94_40) 8.91 µM | Potency (TAB109) 5.01 µM
inactive: Potency [1] | Potency [2]

CCC(=O)Nc1ccc(Cl)c(Cl)c1
inactive: activation [9] 4.6%
4.16%: max response [7]

CC[C@@H]1CN2CC[C@@H]1C[C@H]2[C@H](O)c1ccnc2ccc(OC)cc12
inactive: outcome [3]

CC(C)Nc1nc(Cl)nc(NC(C)C)n1
7.09%: max response [7]
inactive: Potency [4] | outcome [6] | activation [9] -2.19%
